Experiment [1] can be described thus: sensitizers of A549 cells to miR-34 induction, primary screen, imaging, A549 dox-inducible miR-34, nuclei and caspase counts (AID 1347080). Particulars: A549 miR-34 inducible, Hoechst nuclei count, 48 h.
Experiment [2] can be described thus: survival rescue of mitochondrial mutant cells in low glucose, primary screen, MELAS cybrids, Rieske KO mouse fibroblasts, CellTiter-Glo (AID 1508586;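 active = mean z-score across replicates of 1.96 or higher in either the MELAS or the Rieske mutant cell line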;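 also: z relative to plate mean and SD of compound and empty wells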). On the technique in general: Cellular ATP, detected with luciferase, serves as a proxy for viable cell number.
Experiment [3] concerns the target NAD(+) hydrolase SARM1 (Homo sapiens) (UniProt Q6SZW1). In words: SARM1 TIR NADase inhibitors, cell lysate, NAD-Glo luminescence (AID 1508614;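 active = compound whose remaining NAD level is above about 45 nM, limit read from the data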;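 also: higher remaining NAD means stronger inhibition of SARM1 NADase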). Particulars: SAM-TIR HEK293T lysate NADase, at 1 µM, stronger effect = higher value.
Experiment [4] has as its target Mitogen-activated protein kinase 7 (Homo sapiens) (UniProt Q13164). Put plainly: ERK5 transactivation activators in reporter cells, primary screen, cell-based, HTS (AID 1508626;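 active = luciferase signal above three times the same-plate solvent-only control wells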;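 also: luciferase driven by Gal4-ERK5 fusion binding five Gal4 sites before minimal TATA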). Particulars: HeLa Gal4-ERK5 transactivation, 18 h, at 5 µM, stronger effect = higher value.
Experiment [5] is described as follows: viability rescue of complex I mutant cybrids, primary screen, cell-based, galactose medium, ATP luminescence (AID 1645843;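 active = z-score of at least 1.8 in each of two replicates, scored against plate mean and spread of sample wells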;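 also: positive z means more ATP and so rescue of galactose-driven cybrid death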). Particulars: complex I mutant cybrid cells, 72 h, stronger effect = higher value.
[6] abbreviates: stronger effect = lower value, cell number ratio, induced over uninduced.
Where [7] appears, read: measured here: relative caspase fold change +Dox/-Dox.
The mark [8] stands for this setting: measured here: total cells with miR-34 induction, stronger effect = lower value.
Where [9] appears, read: measured here: total cells without miR-34 induction.
[10] abbreviates: MELAS cybrid survival, CellTiter-Glo 48 h, stronger effect = higher value.
Setting [11] is: Rieske KO mouse fibroblast survival, CellTiter-Glo 72 h.

Values joined by “and” are separate entries in the source; they are usually repeats but may differ in a detail not shown here. Equal values may be shown once. Active and inactive are the calls of the source.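 The calls were made as follows, unless noted: active = compounds whose cell count with miR-34 switched on is under 0.7 times the count with it off; inactive = the rest.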

Sequence of NAD(+) hydrolase SARM1 (Homo sapiens) (Q6SZW1 whole entry, looked up, the tested form may be a part): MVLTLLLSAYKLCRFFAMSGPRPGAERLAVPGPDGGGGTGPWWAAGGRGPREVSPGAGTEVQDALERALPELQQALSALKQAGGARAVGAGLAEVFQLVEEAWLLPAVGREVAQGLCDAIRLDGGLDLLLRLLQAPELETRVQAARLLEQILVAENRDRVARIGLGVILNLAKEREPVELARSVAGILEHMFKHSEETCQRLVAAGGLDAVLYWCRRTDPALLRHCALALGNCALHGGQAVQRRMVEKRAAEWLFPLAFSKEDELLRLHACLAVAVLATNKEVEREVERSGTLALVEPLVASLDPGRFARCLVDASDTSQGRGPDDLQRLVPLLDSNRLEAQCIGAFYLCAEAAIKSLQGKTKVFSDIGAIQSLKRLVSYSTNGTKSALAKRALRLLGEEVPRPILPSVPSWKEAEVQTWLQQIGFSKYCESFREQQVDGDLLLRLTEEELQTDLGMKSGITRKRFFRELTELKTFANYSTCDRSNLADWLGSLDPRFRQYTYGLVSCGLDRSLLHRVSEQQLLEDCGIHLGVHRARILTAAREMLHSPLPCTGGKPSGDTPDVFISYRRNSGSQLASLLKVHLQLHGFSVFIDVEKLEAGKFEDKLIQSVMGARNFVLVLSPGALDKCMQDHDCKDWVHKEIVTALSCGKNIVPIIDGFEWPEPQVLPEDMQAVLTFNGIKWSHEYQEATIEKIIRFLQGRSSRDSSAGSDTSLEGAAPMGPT
Sequence of Mitogen-activated protein kinase 7 (Homo sapiens) (Q13164 whole entry, looked up, the tested form may be a part): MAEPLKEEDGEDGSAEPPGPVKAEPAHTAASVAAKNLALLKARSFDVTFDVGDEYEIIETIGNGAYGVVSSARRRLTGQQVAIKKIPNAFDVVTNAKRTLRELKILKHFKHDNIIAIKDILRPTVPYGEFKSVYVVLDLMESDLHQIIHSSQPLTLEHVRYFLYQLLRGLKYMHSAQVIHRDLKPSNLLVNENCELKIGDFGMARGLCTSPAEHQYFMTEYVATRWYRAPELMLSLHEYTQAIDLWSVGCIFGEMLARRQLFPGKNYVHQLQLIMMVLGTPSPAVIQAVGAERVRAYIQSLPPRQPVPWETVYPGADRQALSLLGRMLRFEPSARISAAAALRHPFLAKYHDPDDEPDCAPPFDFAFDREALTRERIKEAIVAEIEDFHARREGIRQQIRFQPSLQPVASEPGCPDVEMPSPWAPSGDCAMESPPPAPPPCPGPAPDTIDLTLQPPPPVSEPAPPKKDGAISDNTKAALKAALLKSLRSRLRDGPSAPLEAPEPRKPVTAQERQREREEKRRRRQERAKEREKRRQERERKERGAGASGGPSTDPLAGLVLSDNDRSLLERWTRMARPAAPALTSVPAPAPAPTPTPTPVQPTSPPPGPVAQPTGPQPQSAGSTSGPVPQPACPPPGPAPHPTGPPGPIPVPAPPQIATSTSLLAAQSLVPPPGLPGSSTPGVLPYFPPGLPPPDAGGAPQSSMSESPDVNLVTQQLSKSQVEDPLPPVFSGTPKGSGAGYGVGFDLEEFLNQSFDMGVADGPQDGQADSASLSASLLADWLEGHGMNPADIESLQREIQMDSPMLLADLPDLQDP

On to `CC1(C)OC(=O)NC1=O`, for which the fold change is 0.858 (inactive) and 0.827 (inactive) in experiment [1] (setting [6]); 1.35 and 1.46 in experiment [1] (setting [7]). Besides, the cell count in experiment [1] (setting [8]) is 8730 and 10500; in experiment [1] (setting [9]), 10200 and 12700. In addition, the z-score in experiment [2] (setting [10]) was -0.0486 (inactive); in experiment [2] (setting [11]), -0.442. The remaining NAD in experiment [3] was 10 nM (inactive). Besides, the luciferase signal in experiment [4] is 64 AU (inactive).
With `CN1CCC(=C2c3ccccc3Sc3ccccc32)CC1`, the fold change was 0.873 (inactive) in experiment [1] (setting [6]) and 1.16 in experiment [1] (setting [7]). Further, the cell count in experiment [1] (setting [8]) is 7410; in experiment [1] (setting [9]), 8480. Moreover, the figures for the z-score in experiment [2] (setting [10]) and in experiment [2] (setting [11]) were 0.363 (inactive) and 0.395, respectively. Also, the remaining NAD in experiment [3] is 83 nM (active). The luciferase signal in experiment [4] was 64 AU (inactive).
For `CC(C)NCC(O)c1ccc2ccccc2c1` (stereo unspecified), the fold change in experiment [1] (setting [6]) is 0.951 (inactive) and 0.938 (inactive) and 0.885 (inactive); in experiment [1] (setting [7]) it was 0.594 and 1.29 and 1.16. In addition, the cell count in experiment [1] (setting [8]) is 8750 and 8620 and 9710; in experiment [1] (setting [9]), 9200 and 11000. Moreover, the z-score in experiment [2] (setting [10]) was 0.654 (inactive) and -0.419 (inactive); in experiment [2] (setting [11]) it was -0.347 and -0.52; in experiment [5], 0.85 (inactive) and 0.48 (inactive). In addition, the remaining NAD in experiment [3] was 10 nM (inactive). Moreover, the luciferase signal in experiment [4] was 36 AU (inactive).
As to `Cc1c(Nc2ncccc2C(=O)O)cccc1C(F)(F)F`, the fold change in experiment [1] (setting [6]) is 0.839 (inactive) and 0.931 (inactive) and 0.832 (inactive); in experiment [1] (setting [7]) it was 1.09 and 0.676 and 4.07. In addition, the cell count was 7890 and 7810 and 10300 in experiment [1] (setting [8]); 9410 and 8390 and 12400 in experiment [1] (setting [9]). Besides, the z-score in experiment [2] (setting [10]) is -0.0893 (inactive) and -0.97 (inactive); in experiment [2] (setting [11]) it was 0.0703 and 0.938. For the same compound, the remaining NAD in experiment [3] is 10 nM (inactive). The luciferase signal in experiment [4] is 44 AU (inactive).
Take `Nc1ccc(S(=O)(=O)Nc2ccc(Cl)nn2)cc1`: the fold change is 0.789 (inactive) and 0.924 (inactive) in experiment [1] (setting [6]); 1.6 and 3.43 in experiment [1] (setting [7]). Besides, the cell count in experiment [1] (setting [8]) was 7930 and 11400; in experiment [1] (setting [9]), 10000 and 12300. The z-score was 0.0891 (inactive) in experiment [2] (setting [10]) and 0.0567 in experiment [2] (setting [11]). For the same compound, the remaining NAD in experiment [3] was 10 nM (inactive). The luciferase signal in experiment [4] was 168 AU (inactive).
In the case of `C/C=C/c1ccc(OC)cc1`, the fold change in experiment [1] (setting [6]) is 0.85 (inactive) and 0.895 (inactive); in experiment [1] (setting [7]), 3 and 1.61. The cell count in experiment [1] (setting [8]) is 10200 and 9980; in experiment [1] (setting [9]), 11900 and 11200. Moreover, the z-score in experiment [2] (setting [10]) is -0.525 (inactive); in experiment [2] (setting [11]), -1.37; in experiment [5], 0.095 (inactive). The remaining NAD in experiment [3] is 10 nM (inactive). Further, the luciferase signal in experiment [4] was 76 AU (inactive).
Regarding `O=C1c2ccccc2C(=O)C1c1ccccc1`, the fold change is 0.851 (inactive) and 1.01 (inactive) and 0.873 (inactive) in experiment [1] (setting [6]); 1.04 and 0.811 and 1.49 in experiment [1] (setting [7]). Also, the cell count was 8760 and 1750 and 10200 in experiment [1] (setting [8]); 10300 and 1740 and 11700 in experiment [1] (setting [9]). Besides, the z-score was -0.152 (inactive) and 0.54 (inactive) in experiment [2] (setting [10]); -0.0639 and -0.0998 in experiment [2] (setting [11]). Also, the remaining NAD in experiment [3] is 10 nM (inactive). The luciferase signal in experiment [4] is 52 AU (inactive).
As for `COc1ccc(NS(=O)(=O)c2ccc(N)cc2)nn1`, the fold change in experiment [1] (setting [6]) was 0.86 (inactive) and 0.96 (inactive) and 0.867 (inactive); in experiment [1] (setting [7]) it was 1.18 and 0.826 and 3.5. The cell count in experiment [1] (setting [8]) was 7560 and 8690 and 11000; in experiment [1] (setting [9]) it was 8780 and 9050 and 12700. Further, the z-score is -0.236 (inactive) and -0.537 (inactive) in experiment [2] (setting [10]); -0.178 and -1.12 in experiment [2] (setting [11]). Moreover, the remaining NAD in experiment [3] is 10 nM (inactive). Moreover, the luciferase signal in experiment [4] was 28 AU (inactive).
Consider `Cc1c(C(N)=O)cc([N+](=O)[O-])cc1[N+](=O)[O-]`, for which the figures for the fold change in experiment [1] (setting [6]) and in experiment [1] (setting [7]) were 1.04 (inactive) and 1.27, respectively. In addition, the cell count in experiment [1] (setting [8]) was found to be 8930; in experiment [1] (setting [9]), 8590. Further, the values for the z-score in experiment [2] (setting [10]) and in experiment [2] (setting [11]) were -0.219 (inactive) and -0.175, respectively. Moreover, in experiment [3], the remaining NAD was 10 nM (inactive). The luciferase signal in experiment [4] is 68 AU (inactive).
With `C[N+]12CCC(CC1)C(OC(=O)C(O)(c1ccccc1)c1ccccc1)C2` (stereo unspecified), the fold change in experiment [1] (setting [6]) was 0.841 (inactive) and 0.859 (inactive); in experiment [1] (setting [7]), 1.4 and 1.29. Besides, the cell count is 8530 and 9960 in experiment [1] (setting [8]); 10100 and 11600 in experiment [1] (setting [9]). The z-score in experiment [2] (setting [10]) is 0.605 (inactive); in experiment [2] (setting [11]), -0.405. In addition, the remaining NAD in experiment [3] is 10 nM (inactive). Further, the luciferase signal in experiment [4] was 48 AU (inactive).
On to `Cc1ccc(C(=O)C(C)CN2CCCCC2)cc1` (stereo unspecified), for which the results for the fold change in experiment [1] (setting [6]) and in experiment [1] (setting [7]) were 0.986 (inactive) and 0.455, respectively. Moreover, the figures for the cell count in experiment [1] (setting [8]) and in experiment [1] (setting [9]) were 8610 and 8730, respectively. Besides, the figures for the z-score in experiment [2] (setting [10]) and in experiment [2] (setting [11]) were -0.166 (inactive) and -0.145, respectively. For the same compound, the remaining NAD in experiment [3] was 10 nM (inactive). In addition, the luciferase signal in experiment [4] was 40 AU (inactive).
As to `Cc1cc(=O)n(-c2ccccc2)n1C`, the fold change in experiment [1] (setting [6]) was 0.939 (inactive) and 0.859 (inactive) and 0.88 (inactive); in experiment [1] (setting [7]) it was 0.938 and 0.796 and 1.12. In addition, the cell count in experiment [1] (setting [8]) was 8700 and 7960 and 10700; in experiment [1] (setting [9]), 9270 and 12100. The z-score in experiment [2] (setting [10]) is -0.258 (inactive) and 0.556 (inactive); in experiment [2] (setting [11]), -0.2 and -0.0597. For the same compound, the remaining NAD in experiment [3] is 10 nM (inactive). Also, in experiment [4], the luciferase signal is 116 AU (inactive).
Consider `CCN(CC)CCOC(=O)C(Cc1cccc2ccccc12)CC1CCCO1` (stereo unspecified), for which the fold change is 0.845 (inactive) and 0.836 (inactive) in experiment [1] (setting [6]); 1.23 and 5.94 in experiment [1] (setting [7]). For the same compound, the cell count in experiment [1] (setting [8]) is 9000 and 10700; in experiment [1] (setting [9]) it was 10700 and 12800. In addition, the z-score in experiment [2] (setting [10]) is 0.101 (inactive); in experiment [2] (setting [11]) it was -0.0853. For the same compound, in experiment [3], the remaining NAD is 10 nM (inactive). In addition, in experiment [4], the luciferase signal was 36 AU (inactive).
Consider `Nc1ccc(S(=O)(=O)Nc2cnc3ccccc3n2)cc1`, for which the fold change in experiment [1] (setting [6]) is 0.892 (inactive) and 0.874 (inactive); in experiment [1] (setting [7]), 0.858 and 3.15. Besides, the cell count in experiment [1] (setting [8]) is 8790 and 11400; in experiment [1] (setting [9]), 9850 and 13000. The results for the z-score in experiment [2] (setting [10]) and in experiment [2] (setting [11]) were 0.496 (inactive) and 0.547, respectively. Further, the remaining NAD in experiment [3] was 10 nM (inactive). In experiment [4], the luciferase signal was 84 AU (inactive).
Consider `CN1CCC(OC(c2ccccc2)c2ccccc2)CC1`, for which the fold change is 0.843 (inactive) and 0.871 (inactive) in experiment [1] (setting [6]); 1.44 and 0.876 in experiment [1] (setting [7]). Also, the cell count was 8640 and 11300 in experiment [1] (setting [8]); 10200 and 13000 in experiment [1] (setting [9]). Further, the z-score in experiment [2] (setting [10]) is 0.35 (inactive); in experiment [2] (setting [11]), 0.809. For the same compound, in experiment [3], the remaining NAD is 10 nM (inactive). Further, the luciferase signal in experiment [4] was 32 AU (inactive).
Regarding `NC(N)=Nc1nc(CSCC/C(N)=N/S(N)(=O)=O)cs1`, the fold change in experiment [1] (setting [6]) is 0.977 (inactive) and 0.894 (inactive) and 0.942 (inactive); in experiment [1] (setting [7]) it was 1.04 and 0.96 and 0.999. Further, the cell count in experiment [1] (setting [8]) was 10400 and 8060 and 10100; in experiment [1] (setting [9]) it was 10600 and 9010 and 10700. The z-score is 0.33 (inactive) and 1.06 (inactive) in experiment [2] (setting [10]); 0.0847 and 0.907 in experiment [2] (setting [11]); 0.125 (inactive) and 0.38 (inactive) in experiment [5]. Moreover, the remaining NAD in experiment [3] was 10 nM (inactive). Moreover, the luciferase signal in experiment [4] is 72 AU (inactive).

The values are drawn from PubChem BioAssay.
